# Shown are actives, neighbours in structure and some others; about 3.6% of the full set was active somewhere.
# BoNT A protease: BoNT/A light chain protease inhibitors, primary screen, biochemical, flow cytometry, MLPCN library | 360,000 tested, 0.17% active | multiplex microsphere protease substrate cleavage | inhibition, % at 10 µM
# Autofluor counter: compound fluorescence in toxin protease inhibitor counterscreen. compound autofluorescence counterscreen, microsphere flow cytometry; stronger effect = higher value. fluorescence intensity (no concentration beside the values). 360,000 tested, 3.1% active; in the data active = fluorescence intensity above about 16000; inconclusive = no clear call, values can overlap the other calls
# BoNT F protease: BoNT/F light chain protease inhibitors, primary screen, biochemical, flow cytometry, MLPCN library. Botulinum neurotoxin type F light chain protease (Clostridium botulinum). Multiplex microsphere protease cleavage assay. inhibition, % at 10 µM. 360,000 tested, 0.22% active; in the data active = inhibition above about 35%, passing the limit was not always enough; inconclusive = no clear call, values can overlap the other calls
# Anthrax LF inh2: Bacillus anthracis LF protease inhibitors, primary screen, biochemical, multiplex microsphere, MLPCN library | Lethal factor (Bacillus anthracis), P15917 | multiplex microsphere protease cleavage assay | inhibition, % at 10 µM | 360,000 tested, 0.12% active | AID 588501, 2011
# MazEF act: activators of E. coli MazEF toxin-antitoxin RNase, primary screen, biochemical, fluorescence, uHTS; activation, % at 20 µM; FAM/BHQ RNA-DNA oligo cleavage fluorescence, 5 h; Endoribonuclease toxin MazF (Escherichia coli (strain K12)), P0AE70; 350,000 tested, 0.32% active; in the data active = activation above about 50%
# Target sequence (P0AE70 whole entry, looked up): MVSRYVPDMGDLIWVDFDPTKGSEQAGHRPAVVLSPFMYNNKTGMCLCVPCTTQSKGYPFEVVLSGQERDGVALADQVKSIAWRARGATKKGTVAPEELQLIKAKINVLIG
# Numbers stand for hits; - = inactive; ? = inconclusive; . = no result given. Cut-off read from the data, not from the text of the source, unless noted: active = inhibition above about 30%; inconclusive = no clear call, values can overlap the other calls; inactive = below that.
SMILES,BoNT A protease,Autofluor counter,BoNT F protease,Anthrax LF inh2,MazEF act
O=C(COC(=O)Cc1n[nH]c(=O)c2ccccc12)Nc1c(Br)cc([N+](=O)[O-])cc1Br,-,-,-,-,-
O=C(NCc1ccccn1)c1ccc(Cl)cc1Cl,-,18047,-,-,-
COc1ccc(-c2nnn(CC(=O)N(CC(=O)NC3CCCC3)Cc3cccs3)n2)cc1OC,-,24334,-,-,-
COc1cccc(CNC(=O)CN(C)S(=O)(=O)c2cccc3cccnc23)c1,-,-,-,-,-
O=C(NNC(=O)c1ccncc1)NC1CCCCC1,-,-,-,-,-
c1ccc(C2OC3c4cccc5cccc(c45)C3N2c2ccccc2)cc1 (stereo not given),?,22884,-,-,-
O=C(NCc1ccco1)c1noc2c1CCCCC2,-,16534,-,-,-
COc1cccc(/C=N/Nc2ncnc(N)c2[N+](=O)[O-])c1OC,-,21088,-,-,-
O=C(Nc1nc2n(n1)C(c1ccc(Cl)cc1)CC(c1ccc(Cl)cc1)N2)c1ccco1 (stereo not given),.,.,.,.,-
Cc1ccc(S(=O)(=O)NCc2ccc3c(c2)cc(C)n3C)cc1,80.6,-,-,-,-
CC(C)CC(C(=O)NCC1CCCO1)N(C(=O)Cn1nnc(-c2ccc(F)cc2)n1)c1cccc(C(F)(F)F)c1 (stereo not given),?,23362,-,-,-
Cc1ccc(S(=O)(=O)N2CCC[C@H]2C(=O)Nc2ccccc2C)cc1,-,-,-,-,-
Cc1ccc(C(=O)C(OC(=O)CNS(=O)(=O)c2ccccc2)c2ccccc2)cc1 (stereo not given),?,19423,-,-,-
Cc1ccc(NC(=O)C(=O)NCCN2CCN(S(C)(=O)=O)CC2)cc1C,-,-,-,-,-
N#CCCSCc1ccc(C(=O)O)o1,-,-,-,-,-
O=C1CC(NCc2ccccc2)C(=O)N1c1ccc(F)cc1 (stereo not given),-,-,-,-,-
COc1cc(/C=C/C(=O)NCc2ccccn2)cc(OC)c1OC,-,-,-,-,-
COc1ccccc1C(=O)Nc1nc(-c2ccc(S(=O)(=O)N3CCOCC3)cc2)cs1,-,-,-,-,-
CCOCCCNC(=O)c1[nH]c(C)c(C(C)=O)c1C,-,-,-,-,-
Cc1ccccc1-n1nc(C)c2cc(C(=O)N3CCOCC3)sc21,?,23082,-,-,-
COc1ccccc1NC(=O)CN(Cc1ccco1)C(=O)c1cncc(Br)c1,-,-,-,-,-
CCC(=O)N(C1=C(NC)C(=O)c2ccccc2C1=O)C(C)C,-,-,-,-,-
Cc1cn2c(-c3ccncc3)nnc2s1,-,-,-,-,-
FC(F)Oc1ccccc1NC(=S)NCc1ccco1,-,23284,-,-,-
O=C1CC(NCc2ccccc2F)C(=O)N1c1ccccc1 (stereo not given),-,16529,-,-,-
SMILES,BoNT A protease,Autofluor counter,BoNT F protease,Anthrax LF inh2,MazEF act
COC1CC(NC(C)=O)C(OC(=O)c2ccccc2)C(CBr)O1 (stereo not given),-,-,-,-,-
Clc1ccc(Cn2c(-c3cccnc3Cl)nc3ccccc32)c(Cl)c1,?,21985,-,-,-
O=C1CC(c2cccc(F)c2)SC(N(c2ccccc2)c2ccccc2)=N1 (stereo not given),-,23403,-,-,-
Cc1ccc(N(C)C(=O)N2CCN(S(=O)(=O)c3ccc(C)c(C)c3)CC2)cc1,-,24506,-,-,-
O=C(Nc1ccc(-c2cn3ccsc3n2)cc1)c1ccc(F)c(S(=O)(=O)N2CCOCC2)c1,-,19935,-,-,-
CC(=O)c1ccc(OCCCC(=O)NC2=NCCS2)cc1,?,23568,-,-,-
COc1ccccc1OCCCn1c(=O)sc2ccccc21,?,20682,-,-,-
CC(=O)c1cccc(NC(=O)Nc2cnn(Cc3ccc(Cl)cc3Cl)c2)c1,-,22775,-,-,-
COc1cc(Br)c(C(C)NC(=O)c2ccccc2)cc1OC (stereo not given),-,21305,-,-,-
CCNC(=S)NNC(=O)c1cc(-c2cccc(OC)c2)nc2ccccc12,-,-,-,-,-
Cc1c(NC(=O)c2cc(-n3cnnc3)ccc2Cl)cccc1-c1nc2ccccc2s1,-,22973,-,-,-
O=C(Nc1ccc(N2CCN(C(=O)c3ccccc3)CC2)cc1)c1ccc(Br)o1,-,-,-,-,-
CCOC(=O)c1nn(-c2ccccc2)c(C#N)c1N,-,-,-,-,-
CCOC(=O)N1CCN(S(=O)(=O)c2ccc(OC)c(Cl)c2)CC1,-,-,-,-,-
COc1nc(N)c(S(=O)(=O)c2ccccc2)cc1C#N,?,22871,-,-,-
Cc1ccc(S(=O)(=O)CCC(=O)OCC(=O)NC(=O)c2ccccc2)cc1,-,40297,-,-,-
Cc1ccc2c(c1)C(c1ccc(N3CCOCC3)cc1)=NNC(c1cccs1)=N2,-,20609,-,-,-
CCOC(=O)c1oc2ccccc2c1CN1CCOCC1,-,21460,-,-,-
Cc1cc(C)cc(NC(=O)CCNS(=O)(=O)c2ccc3c(c2)oc(=O)n3C)c1,?,-,-,-,-
O=C(CCCCCn1c(=S)[nH]c2ccccc2c1=O)N1CCC2(CC1)OCCO2,-,21724,-,-,-
O=C(NCCCN1CCN(Cc2ccccc2)CC1)C1CCN(S(=O)(=O)N2CCC3(CC2)OCCO3)CC1,-,21569,-,-,-
CCOc1cc(C(=O)OCC(=O)Nc2cccc(S(=O)(=O)NC3=NCCCCC3)c2)cc(OCC)c1OCC,-,-,-,-,-
COCCNC(=O)CN1CCC(NC(=O)Nc2ccc(C(F)(F)F)cc2)CC1,-,23251,-,-,-
C=C1CC2C=C(NC(C)=O)CC(C1)C2 (stereo not given),-,22238,-,-,-
Cc1cc(NC(=O)Nc2ccccc2)n(C(C)(C)C)n1,-,-,-,-,-
SMILES,BoNT A protease,Autofluor counter,BoNT F protease,Anthrax LF inh2,MazEF act
CC(=O)Nc1ccc(NC(=O)c2ccccc2N(Cc2ccccc2)S(C)(=O)=O)cc1,-,-,?,-,-
C[C@@H]1CN([C@@H](C)CO)C(=O)CCCn2nncc2CO[C@@H]1CN(C)S(=O)(=O)c1ccc(Oc2ccccc2)nc1,-,-,-,-,-
CC1=C(C(=O)Nc2ccccn2)C(c2ccc(Cl)cc2)NC(=S)N1 (stereo not given),-,-,-,-,-
Cn1c(/C(C#N)=C(\O)COc2ccc3ccccc3c2)nc2ccccc21,-,-,-,-,173.7
CC(=O)Oc1c(Cl)c(N2CCOCC2)c(OC(C)=O)c2ccccc12,-,17480,-,-,-
O=C1C=C(NCc2ccccc2)C2(CCCCC2)O1,-,22250,-,-,-
COc1ccc(C2CC(=O)C3=C(C2)NC(C)=C(C(=O)Nc2ccccc2C)C3c2coc3ccc(C)cc3c2=O)cc1OC (stereo not given),?,23361,-,-,-
O=C(COC(=O)C1CC2C=CC1C2)Nc1ccc2c(c1)OC(F)(F)O2 (stereo not given),-,16493,-,-,-
